Compound activity as filed in PubChem.
Sampled rows, rich in hits. Any-hit rate of the full collection: about 6%.
Pol III holo inh: inhibitors of bacterial DNA polymerase III holoenzyme. reconstituted DNA polymerase III holoenzyme replication, biochemical. Potency, µM (titrated, usually from 57.1 µM), inactives show at the highest dose activity change, negative = inhibition. 0.25% of 71,000 active. AID 603
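Reconstituted *E. coli* holoenzyme (0.35 nM Pol III, 1 nM beta, 154 nM SSB, 2 nM primase) was preincubated with compound for 15 min at RT. Synthesis on 1.4 nM ssM13Gori ran 35 min, then was stopped with PicoGreen/EDTA and read as dsDNA fluorescence.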
ERK AVP block: inhibitors of vasopressin-stimulated ERK signaling pathway | HEK293-V1b, vasopressin-stimulated pERK AlphaScreen | Potency, µM (titrated, usually from 57.5 µM), for the others: at the highest dose activity, negative = inhibition, most hits filed as inhibitors | 0.99% of 72,000 active | AID 995; note: nearly all actives have a fitted effect of over 55% in size
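Phosphorylated ERK1/2 detected via AlphaScreen bead proximity in lysates of V1b-expressing HEK293 cells given 25 nM vasopressin for 5 min after 30 min compound exposure (37 °C). AC50 from Hill equation; basal DMSO 0%, vasopressin 100%.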
Bst PK mod: alters activity of Bacillus stearothermophilus pyruvate kinase; purified pyruvate kinase, luminescence ATP production; ribose 5-phosphate activator present at AC10; Potency, µM; 1.2% of 51,000 active; in the data active = potency below about 11 µM; inconclusive = mostly about 12 µM to 25 µM;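 the screen sought inhibitors and activators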;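 note: scaled between full activation by ribose 5 phosphate and full inhibition by luteolin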
Tau fil binding: tau filament binding; P10636; recombinant tau filaments, thioflavin S fluorescence, 15 h; filaments grown with octadecylsulfate alongside compound; Potency, µM (top dose mostly 57.1 µM), for inactives: top-dose activity change, negative = inhibition; 2% of 71,000 active; AID 596;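 note: actives lower thioflavin S fluorescence by blocking filaments or displacing dye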
Target sequence (P10636 whole entry, looked up): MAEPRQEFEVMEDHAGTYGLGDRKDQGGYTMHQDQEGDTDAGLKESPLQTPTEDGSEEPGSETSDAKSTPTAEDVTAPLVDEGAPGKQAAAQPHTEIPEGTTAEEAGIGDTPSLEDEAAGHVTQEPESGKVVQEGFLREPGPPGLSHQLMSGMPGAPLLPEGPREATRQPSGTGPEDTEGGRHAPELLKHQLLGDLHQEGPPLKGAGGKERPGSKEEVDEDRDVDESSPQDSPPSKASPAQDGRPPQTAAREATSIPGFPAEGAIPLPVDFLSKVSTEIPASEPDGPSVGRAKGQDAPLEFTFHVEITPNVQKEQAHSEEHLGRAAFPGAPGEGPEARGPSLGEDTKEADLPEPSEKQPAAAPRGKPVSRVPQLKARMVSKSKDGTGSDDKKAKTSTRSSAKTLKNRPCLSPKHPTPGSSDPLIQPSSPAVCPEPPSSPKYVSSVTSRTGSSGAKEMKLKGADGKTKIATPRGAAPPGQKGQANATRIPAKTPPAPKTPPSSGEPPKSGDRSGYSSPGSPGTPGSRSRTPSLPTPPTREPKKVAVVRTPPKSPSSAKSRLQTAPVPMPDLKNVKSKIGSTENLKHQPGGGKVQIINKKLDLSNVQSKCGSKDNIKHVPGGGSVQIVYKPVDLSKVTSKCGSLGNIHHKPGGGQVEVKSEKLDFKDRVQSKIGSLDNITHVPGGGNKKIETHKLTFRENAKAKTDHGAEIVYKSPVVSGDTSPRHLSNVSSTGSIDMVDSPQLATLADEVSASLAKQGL
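Recombinant tau protein (human, 1 uM final) plus 30 uM ODS in HEPES pH 7.4 with NaCl, DTT and thioflavine S. Compound present from the start; fluorescence at 510 nm after 15 h, 37 C.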
ALOX15 inhib: blocks human 15-lipoxygenase activity. P16050. purified 15hLO-1, xylenol orange hydroperoxide absorbance. Potency, µM (titrated, usually from 57.1 µM), for the others: at the highest dose activity change, negative = inhibition, most hits filed as inhibitors. 1.4% of 74,000 active. AID 887; note: nearly all actives have a fitted effect of over 55% in size
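Purified human 15hLO-1 (40 nM final) in 25 mM Hepes pH 7.5, 0.01% Triton X-100 was preincubated with compound 15 min at room temperature, then reacted 6 min with 50 uM arachidonic acid; hydroperoxide detected by Fe-XO, 573/405 nm absorbance ratio.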
FLuc inh: blocks Photinus pyralis firefly luciferase activity | 2.2% of 72,000 active | Potency, µM (top dose mostly 57.1 µM), for the others: at the top dose activity change, negative = inhibition, hits mostly inhibitors | purified firefly luciferase, luminescence, 8 min | P08659; note: nearly all actives have a fitted effect of over 40% in size
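Here, luciferase activity is measured as luminescence following an 8 min room-temperature reaction at 10 uM ATP, pH 7.2. Every library sample is titrated.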
The depositor's hits bear a star; i = inactive; ? = inconclusive; · = not tested or not shown; ! = not active in a repeat; [ ] = another dose, or the depositor's remark. Unless noted, calls come from the whole dose curve; as a rule, active = well fitted curve in the direction sought with a large enough effect; inconclusive = small, poorly fitted or top-dose-only effect, or another doubt; inactive = no such curve, though single readings can be large; an effect the other way counts as inactive or inconclusive. Unless noted, % is set by controls: 0 for no effect and ±100 for the full control effect; potency is the fitted concentration of half-maximal effect.

SMILES	Pol III holo inh	ERK AVP block	Bst PK mod	Tau fil binding	ALOX15 inhib	FLuc inh
CCc1ccc(NC(=O)C2CC(=O)N=C(N)S2)cc1 (configuration not stated)	0%	-2%	>57	-6%	16%	0%
COc1ccc(-n2c(N)c(C(=O)NCC3CCCO3)c3nc4ccccc4nc32)c(OC)c1 (configuration not stated)	-5%	?	>57	25µM*	?	0%
O=S(=O)(Cc1nc2ccccc2s1)c1ccccc1	-3%	-12%	>57	-9%	0%	-13%
Cn1ccnc1SCc1cn2cc(Br)ccc2n1	-2%	-28%	i	-7%	11%	16µM*
CCOc1nc(C#N)nc(N2CCCCC2)n1	1%	36%	>57	13µM*	-9%	2%
Cc1ccc(C(=O)/C=C/Nc2ccccc2C(N)=O)o1	0%	-21%	6.1*	40%	-4%	6.3µM*
CCOC(=O)c1[nH]c(C)c(C(=O)c2cc(F)ccc2F)c1C	-1%	20µM*	>57	-1%	-25%	-2%
COC(=O)NC(/C=C/c1ccco1)[C@@]1(C(=O)OC)CCCC1=O (some centres not stated)	·	25%[11.5 µM]	·	·	0%[11.4 µM]	·
O=C(CN1C(=O)c2ccccc2S1(=O)=O)c1ccccc1	·	·	i	·	·	-26%[25.5 µM]
N#CCCn1c(=O)c(-c2cccc(C#N)c2)nc2cnc(N3CCOCC3)nc21	-13%	-7%	·	60%	2%	2%[11.4 µM]
Nc1ccccc1-c1nc2ccccc2[nH]1	-6%	-4%	·	-1%	7%	?
C/C(CCC(=O)OC[C@@H]1O[C@H](C#Cc2ccccc2)C=C[C@@H]1Oc1ccc(C)cc1)=N/OC[C@@H](O)[C@H]1O[C@H]2OC(C)(C)O[C@H]2[C@@H]1O	·	4%[11.5 µM]	·	·	9%[11.4 µM]	2%[11.4 µM]
O=c1c2c([nH]c3ccc(Br)cc13)CCCC2	-1%	-5%	·	12%	-6%	-2%
O=C(COC(=O)c1cc(S(=O)(=O)N2CCOCC2)cs1)c1ccccc1	-6%	16%	>57	1%	2%	-4%
CN(C)c1ncc2nc(-c3ccc(F)cc3)c(=O)n(CCC#N)c2n1	-18%	-6%	·	179%	-3%	0%[11.4 µM]
CC(=O)Nc1ccc(C(=O)Nc2ccc3c(c2)OCO3)cc1	2%	-10%	>57	20µM*	6%	-15%
CN1CCc2c(sc3c2c(=O)n(-c2ccccc2)c2nncn32)C1	-16%	?	>57	-10%	?	3%
COC(=O)C(C)Sc1nc2c(c(=O)[nH]c(=O)n2C)n1CCC(C)C (configuration not stated)	-2%	32µM*	>57	-2%	8%	2%
CCOc1cccc(C2c3c(oc4cc(C)c(C)cc4c3=O)C(=O)N2CCCN(C)C)c1 (configuration not stated)	-5%	-2%	·	13µM*	11%	1%
Cc1cccc2sc(NC(=O)Cn3cccc3)nc12	-4%	25µM*	·	5%	?	-1%
CNC(=O)Oc1ccc2c(c1)[C@@]1(C)CCN(C)C1N2C (some centres not stated)	·	8%	·	·	-11%	·
Cc1ccc(N2CCN(C(=S)c3ccc(N(C)C)cc3)CC2)cc1	-3%	20%	>57	13µM*	?	-6%
COC(=O)[C@H]1C[C@@H]2CC[C@@H](O)C[C@@H]2N1Cc1c(F)cccc1Cl	·	-19%	·	·	·	·
O=C(COC(=O)c1cccs1)c1ccc2c(c1)OCCO2	2%	16%	0.29*	15%	-2%	0.32µM*
COC(=O)c1ccc(C(=O)OC)c(N)c1	2%	19%	>57	5%	7%	-13%
SMILES	Pol III holo inh	ERK AVP block	Bst PK mod	Tau fil binding	ALOX15 inhib	FLuc inh
CCOc1ccc(C(=O)Nc2ccc3c(c2)OCCO3)cc1OC	-9%	-10%	>57	3%	-6%	2%
COCCn1c(=O)c(-c2cn(C)c3ccccc23)nc2cnc(N3CCNCC3)nc21	-2%	9%	·	400%	4%	0%[11.4 µM]
N#CCC(=O)N1CCn2c1nc1ccccc12	-2%	-7%	>57	-9%	3%	-35%
Nc1ccc(O)c(C(=O)O)c1	16µM*!	-13%	·	-12%	?	-9%[25.5 µM]
CC1=C(\C=C/C(C)=C/C=C\C(C)=C\C(=O)Nc2ccc(O)cc2)C(C)(C)CCC1	-4%	·	·	-28%	·	-2%
CCn1c(C(=O)NCCCc2ccccc2)cc2sccc21	·	·	·	·	20µM*	·
Nc1nc(SCC(=O)NCCCO)nc2sc3c(c12)CCC3	·	·	·	·	-8%	·
CSc1ccc(CNc2ccccn2)cc1	2%	-13%	·	-10%	-8%	16µM*
C1CCC(C(C[C@@H]2CCCCN2)C2CCCCC2)CC1	-3%[25.6 µM]	-3%[25.7 µM]	·	-4%[25.6 µM]	1%[25.6 µM]	5%[25.5 µM]
O=C(Nc1ccc2c(c1)OCCO2)c1ccc(Br)c(S(=O)(=O)N2CCOCC2)c1	-6%[11.4 µM]	7.9µM*	·	-5%[11.4 µM]	-3%[11.4 µM]	-12%
O=C(Nc1nc(-c2nc3ccccc3s2)cs1)c1ccc(S(=O)(=O)N2CCOCC2)cc1	-6%	3.2µM*	>57	167%	17%	-6%
N#Cc1cccc(-c2ccc3ncnc(NCc4ccccc4)c3c2)c1	-9%	?	·	i	-4%	-1%[2.29 µM]
Cc1cccc(-c2noc(-c3ccccc3C(=O)NCC3CCCO3)n2)c1 (configuration not stated)	7%	-11%	·	-10%	3%	16µM*
O=C(c1cccs1)c1no[n+]([O-])c1C(=O)c1cccs1	-6%	5µM*	>57	3%	-2%	-3%
N#CC1=C(SCC(=O)NC2CC2)NC(=O)C(C#N)C12CCCCC2 (configuration not stated)	-2%	-17%	>57	13%	-10%	4%
COc1ccc(-n2nc3cc(C)c(NC(=O)c4cccnc4)cc3n2)cc1	-1%	-1%	9.6*	172%	5%	2.5µM*
O=C(O)CCN1C(=O)C(=C2CCCCCC2)SC1=S	-5%	-19%	>57	4%	-15%	5%
O=c1cc(-c2ccccc2O)oc2ccc3ccccc3c12	2%	17%	·	?	18%[25.6 µM]	0.5µM*
O=C(Nc1nc2c(s1)CCCC2)Oc1ccccc1	-5%	-18%	>57	-11%	9%	-19%
CC(C)CC(/C(O)=C(\C#N)c1nc2ccccc2[nH]1)N1C(=O)c2ccccc2C1=O (configuration not stated)	-3%	?	·	13µM*	-4%	3%
Cc1noc(C)c1-c1nc(Nc2ccc(F)cc2)c2ccccc2n1	-7%	2%	·	-16%	16µM*	2%[2.29 µM]
